# According to PubChem BioAssay AID651635 (National Center for Advancing Translational Sciences (NCATS), 2013):
# About 1,900 (0.47%) of roughly 400,000 compounds were called active. Not shown: some 14% with an inconclusive outcome. Calls follow the shape of the dose curve; as a rule, active = well fitted cell-killing curve with a large enough effect; inconclusive = small, poorly fitted or top-dose-only effect, or effect the other way; inactive = no such curve, though single readings can be large or run the other way. What follows is part of a selection rich in actives, with near analogues and random picks from the rest. Entries that show only a call come without a potency.
# Assay: Viability Counterscreen for Primary qHTS for Inhibitors of ATXN expression; also: nearly all actives have a fitted effect of over 40% in size
# Details: S2 cells (HEK-293 line with an ATXN2-luciferase reporter) viability, CellTiter-Fluor protease fluorescence, 24 h; series mostly up to 56.7 µM
# Description: Spinocerebellar ataxia type 2 (SCA2) is a multisystem neurodegenerative disease caused by a dominantly-acting mutation leading to expansion of a polyQ domain in the ataxin-2 protein (ATXN2). SCA2 patients develop progressive ataxia and later lose function in other neuronal systems. Prominent parkinsonian signs develop in some patients. Similar to many neurodegenerative disorders, no symptomatic or disease-modifying treatments are known.
# The primary objective of the proposed research is to identify compounds inhibiting ATXN2 expression and to test them for efficacy in SCA2 mouse models. To this end, we have developed a cell-based assay paired with an in vivo mouse model using identical luciferase expression constructs. This approach takes advantage of an ATXN2-luciferase transgene, with the luciferase gene flanked by the upstream and downstream portions of the ATXN2 gene. This primary assay was tested against the NIH Molecular Libraries Small Molecule Repository (MLSMR).
# NIH Chemical Genomics Center [NCGC]
# NIH Molecular Libraries Probe Centers Network [MLPCN]
# Assay Submitter (PI): Daniel Scoles, University of Utah
# PROTOCOL TABLE (as described by Inglese J, Shamu CE and Guy RK. 2007)
# SEQUENCE No. (e.g., 1, 2, 3, etc.); […] (e.g., Cells, Incubation, Reagent, etc.); VALUE; DESCRIPTION.
# 1; Cells; 4 uL; white, solid bottom, 1536-well Greiner assay plate.
# 2; Incubation; 2 hr; 37 degree C in 5% humidified CO2.
# 3; Compounds; 23 nL; Kalypsis pintool (Wako USA) equipped with a 1536-well pin head.
# 4; Incubation; 24 hr; 37 degree C in 5% humidified CO2.
# 5; Reagent; 1 uL; Gly-Phe-7-Amino-4-trifluoromethylcoumarin.
# 6; Incubation; 30 min; 37 degree C in 5% humidified CO2.
# 7; Detection; Fluorescence; ViewLux plate reader (PerkinElmer).
# 8; Reagent; 3 uL; SteadyGlo luciferase solution (Promega).
# 9; Incubation; 5 min; room temperature.
# 10; Detection; Luminescence; ViewLux plate reader (PerkinElmer).
# NOTES (numbers refer to Sequence numbers above)
# 1. S2 cells expressing ATXN2-luciferase reporter were suspended in phenol-red free DMEM and dispensed in assay plates using a Multidrop Combi dispenser (Thermo Fisher Scientific).
# 2. Assay plates were incubated. Evaporation was prevented by covering assay plates with metal lids containing holes to allow gas diffusion.
# 3. […] Vehicle-only plates, with DMSO being pin-transferred to columns 5-48, were inserted uniformly at the beginning and the end of each library to monitor and record any shifts in assay performance.
# 5. 125 uM Gly-Phe-7-Amino-4-trifluoromethylcoumarin (MP Biomedicals) working concentration was used at a final concentration of 25 uM.
# 7. To assess cell viability; the assay plates were read using the ViewLux high-throughput CCD imager (PerkinElmer), wherein single end-point fluorescence measurement was acquired (excitation 405/10; emission 540/25 nm).
# 8. Detection reagent SteadyGlo Luciferase (Promega) was added to the assay plate.
# 10. Luminescence is then measured on the ViewLux imager equipped with a clear emission filter using a 2 sec exposure. All screening operations were performed on a fully integrated robotic system (Kalypsys) containing one RX-130 and two RX-90 anthropomorphic robotic arms (Staubli).
# Inglese J, Shamu CE and Guy RK, Reporting data from high throughput screening of small molecule libraries, Nature Chemical Biology, 2007, 3(8): 438-441. doi.org/10.1038/nchembio0807-438.
# Potency is read from the fitted curve at half-maximal effect.
row,Structure (SMILES),Potency
1,Cc1ccc(N2C(=O)NC(=O)C(CCc3ccncc3)(Cc3cccc(Cl)c3Cl)C2=O)cc1 (stereo not given),inactive
2,C[C@]12CC[C@H](O)C[C@@H]1CC[C@H]1[C@H]2CC[C@]2(C)C(=O)CC[C@@H]12,inactive
3,O=P1(N(CCCl)CCCl)NC(OO)CCO1 (stereo not given),inactive
4,CCOC(=O)[C@]12Cc3cc(OC)ccc3[C@H]1N(C(C)C)C(=O)c1ccccc12,11.2 µM (active)
5,CC(=CCOc1ccc2ccc(=O)oc2c1)C1=CC(=O)C(C)(C)O1,inactive
6,CC[N+]1(CCOC(=O)C(O)(c2ccccc2)c2ccccc2)CCCCC1,inactive
7,CC(C)=C[C@@H]1[C@@H](C(=O)OCc2coc(Cc3ccccc3)c2)C1(C)C,inactive
8,Oc1ccc2c3c1OC1[C@H](O)CC[C@@]4(O)[C@@H](C2)N(CC2CC2)CC[C@]314 (stereo not given in full),inactive
9,CC(Cc1ccccc1)NCCC(c1ccccc1)c1ccccc1 (stereo not given),20 µM (active)
10,CCOC(=O)c1c(C)c(C(=O)N2CCC3(CC2)OCCO3)c(C)n1CC,inactive
11,Clc1ccc([C@@H]2C[C@H]3CC[C@@H]2N3)cn1,inactive
12,CC1N=C(N)OC1c1ccccc1 (stereo not given),inactive
13,CC(=O)NC(=O)NC(C)Cc1ccccc1 (stereo not given),inactive
14,CCCOC(=O)c1cncn1C(C)c1ccccc1 (stereo not given),inactive
15,C[C@H]1CC[C@@]2(NC1)O[C@@H]1C[C@H]3[C@@H]4CC=C5C[C@@H](O)CC[C@]5(C)[C@@H]4CC[C@]3(C)[C@@H]1[C@@H]2C,inactive
16,O=C(CSc1ccccc1)Nc1ccc(C(=O)Nc2cccc(O)c2)cc1,inactive
17,CO[C@]12CC[C@@]3(C[C@@H]1[C@](C)(O)C(C)(C)C)[C@@H]1Cc4ccc(O)c5c4[C@@]3(CCN1CC1CC1)[C@H]2O5,35.5 µM (active)
18,Cc1nnc(NC(=O)c2cccn(Cc3cccc(F)c3)c2=O)s1,inactive
19,CCOC(=O)c1c(-c2ccccc2)oc2ccc(OC(=O)N(C)C)cc12,inactive
20,COC(=O)C1=C(c2ccc(Cl)c(C(F)(F)F)c2)C[C@@H]2CC[C@H]1N2C(=O)NC1CC1,inactive
21,Cc1cc(OCc2cc(C(=O)O)oc2C)c2c3c(c(=O)oc2c1)CCCC3,inactive
22,CCOC(=O)[C@]12Cc3ccccc3[C@H]1N(C1CCCCC1)C(=O)c1cc(OC)ccc12,10 µM (active)
23,CCC(=NCCc1ccccc1)c1c(O)n(C2CCCCC2)c(=O)[nH]c1=O,inactive

row,Structure (SMILES),Potency
1,Cc1ccc(Cl)cc1N1CCN(C(=O)C2CCC(CNS(=O)(=O)c3cccs3)CC2)CC1 (stereo not given),inactive
2,CC(Cc1ccccc1)NC=O (stereo not given),inactive
3,CN(Cc1cccc2ncccc12)C(=O)c1cnn(-c2nccc(-c3ccccc3F)n2)c1C1CC1,22.4 µM (active)
4,NCC(O)c1ccc(O)cc1 (stereo not given),inactive
5,CN(C)c1ccc(/C=C2\CC3C4CC=C5CC(O)CCC5(C)C4CCC3(C)C2=O)cc1 (stereo not given),inactive
6,Cc1cc(-c2ccc(N)c(C)c2)ccc1N,inactive
7,CCCCC1C(=O)NC(=O)N(C2CCCCC2)C1=O (stereo not given),inactive
8,Cc1ccc(Cn2nnnc2CN2CCC(n3nnc4ccccc43)CC2)cc1,inactive
9,CC[C@H]1CN2CCc3cc(OC)c(OC)cc3[C@@H]2C[C@@H]1C[C@H]1NCCc2cc(OC)c(OC)cc21,39.8 µM (active)
10,COC(=O)C1=C(c2ccc(F)cc2OCc2ccccc2)C[C@@H]2CC[C@H]1N2C(=O)NCc1ccc2[nH]ccc2c1,inactive
11,CCN1C[C@@]2(COC)CC[C@H](OC)[C@]34[C@@H]1[C@]1(OCO[C@@]15C[C@@H](OC)C1C[C@H]3[C@H]5[C@@H]1OC)[C@H](O)[C@@H]24,inactive
12,O=c1[nH]c2ccccc2n1C1CCN(C(c2ccnc3ccccc23)c2nnnn2Cc2ccccc2)CC1 (stereo not given),12.6 µM (active)
13,CCN1C[C@]2(C)CC[C@H](O)[C@@]34[C@@H]5CC6[C@@H](OC)C[C@@](O)([C@@H]5[C@@H]6O)[C@H](C[C@@H]23)[C@H]14,inactive
14,C[C@]12CC[C@@H]3C(=CCc4cc(O)ccc43)[C@@H]1CCC2=O,inactive
15,COc1cccc(-c2ccc(O)c(CNC3CN4CCC3CC4)c2)n1 (stereo not given),inactive
16,Cc1ccsc1C(=O)C1CCCN(Cc2ccc(O)cc2)C1 (stereo not given),inactive
17,CC1=C(C(=O)O)N2C(=O)[C@@H](N)[C@H]2SC1,inactive
18,COc1ccccc1C(=O)N[C@@H]1c2ccccc2C2(CCN(Cc3nc(C(C)C)cs3)CC2)[C@H]1O,35.5 µM (active)
19,CCOP(=O)(OCC)C(O)c1ccc(OC)cc1OC (stereo not given),inactive
20,O=C(Cn1c(=O)n(CC2CS2)c2ccccc21)N1CCCCC1 (stereo not given),inactive
21,O=c1[nH]c2ccccc2n1C1CCN(C(c2ccccc2)c2nnnn2Cc2ccccc2)CC1 (stereo not given),7.08 µM (active)
22,CN1[C@@H]2CC[C@H]1CC(OC(=O)c1cc(Cl)cc(Cl)c1)C2 (stereo not given in full),inactive
